Experimental data reported in PubChem BioAssay (NCATS).
Records with an inconclusive call do not appear. Active and inactive are the calls of the source. Unless noted, calls come from the whole dose curve; as a rule, active = well fitted curve in the direction sought with a large enough effect; inconclusive = small, poorly fitted or top-dose-only effect, or another doubt; inactive = no such curve, though single readings can be large; an effect the other way counts as inactive or inconclusive.

Legend:
[1] = Cell Viability - BJ (AID 421; calls by dose curve;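 note: potency is the fitted concentration of half-maximal effect; cells exposed to compound for 40 hours at 37 °C before readout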); conditions: BJ fibroblast viability, qHTS
Method in brief: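 Luminescent ATP signal (CellTiter-Glo, 20 min at room temperature) served as the read-out of viable BJ cells after 40 hours of compound treatment. Responses were scaled between DMSO and 100 uM tamoxifen, and AC50 values were obtained by Hill modeling.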

[2] = Cell Viability - Jurkat (AID 426;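 active = dose-dependent loss of cell ATP signal giving a full or clear fitted curve, ranked by lower potency value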;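 note: potency is the fitted concentration of half-maximal effect; cells exposed to compound for 40 hours at 37 °C before ATP read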); conditions: qHTS
Method in brief: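 Cytotoxicity was scored as loss of cellular ATP, measured by luciferase-based luminescence, in Jurkat clone E6-1 cells after 40 h compound treatment; tamoxifen and doxorubicin served as positive controls.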

[3] = Cell Viability - Hek293 (AID 427;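 active = compounds whose dose-response curve shows a full or clear partial loss of cell viability, called from curve shape rather than a numeric limit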;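 note: potency is the fitted concentration of half-maximal effect; cells exposed to compound for 40 hours at 37 °C before reading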); conditions: qHTS
Method in brief: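 Luminescent ATP read-out (CellTiter-Glo, 20 min RT) after 40 hr compound exposure at 37 °C in complete medium. Signal normalized to DMSO (basal) and 100 uM tamoxifen (100% inhibition); concentration-response fitted with the standard Hill equation to give AC50.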

[4] = Cell Viability - HepG2 (AID 433; calls by dose curve;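 note: potency is the fitted concentration of half-maximal effect; potency for ATP loss meaning cytotoxicity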); conditions: qHTS
Method in brief: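 Read-out is luciferase-based quantitation of cellular ATP as a measure of viable HepG2 cells after 40 h treatment at 37 °C. Signal decrease is scaled between DMSO-only and 100 uM tamoxifen controls, with AC50 fitted by the Hill equation.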

[5] = Cell Viability - MRC5 (AID 434; calls by dose curve;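 note: potency is the fitted concentration of half-maximal effect; cells exposed to compound for 40 hours at 37 °C; potency reflects cytotoxicity seen as loss of intracellular ATP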); conditions: MRC5 lung fibroblast viability, qHTS
Method in brief: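 AC50 values come from Hill-equation fits of intracellular ATP loss, measured by CellTiter-Glo luminescence. Normal lung fibroblasts (MRC5) had 40 hr compound treatment at 37 C, normalized between DMSO and 100 uM tamoxifen.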

[6] = Cell Viability - SK-N-SH (AID 435; calls by dose curve;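 note: potency is the fitted concentration of half-maximal effect; compound exposure lasted 40 h at 37 °C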); conditions: SK-N-SH neuroblastoma cell viability qHTS
Method in brief: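 Luminescent ATP signal served as the viability read-out after 40 hours of compound treatment of human neuroblastoma SK-N-SH cells. Concentration-response data, scaled between DMSO and 100 uM tamoxifen, gave AC50 values by standard Hill modeling.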

[7] = Cell Viability - NIH 3T3 (AID 541); conditions: NIH 3T3 cell viability, qHTS; activity change, negative = cytotoxicity: at 92.2 µM (top of the series);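 note: plate controls were DMSO alone for no effect and tamoxifen positive control for full effect; nearly all actives have a fitted effect of over 25% in size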
Method in brief: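 In this cytotoxicity screen, acute toxicity is scored as an ATP drop measured by CellTiter-Glo in NIH 3T3 fibroblasts following a 40 hr, 37 °C incubation with compound.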

[8] = Cell Viability - HUV-EC-C (AID 542); conditions: HUV-EC-C endothelial cell viability, qHTS; series mostly up to 92.2 µM; note: % is set by controls: 0 for no effect and ±100 for the full control effect; nearly all actives have a fitted effect of over 35% in size
Method in brief: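 Concentration-dependent ATP loss in HUV-EC-C cells is the measure. Exposure lasts 40 hr at 37 °C; luminescence follows CellTiter-Glo addition, and Hill fits give AC50.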

[9] = Cell Viability - H-4-II-E (AID 543); conditions: H-4-II-E rat hepatoma viability; series mostly up to 92.2 µM; note: % is set by controls: 0 for no effect and ±100 for the full control effect; nearly all actives have a fitted effect of over 35% in size
Method in brief: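 AC50 from Hill-modelled qHTS concentration-response curves. H-4-II-E rat hepatoma cells in complete medium, 40 hr exposure at 37 °C, viability by CellTiter-Glo ATP luminescence.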

[10] = Cell Viability - SH-SY5Y (AID 544); conditions: SH-SY5Y neuroblastoma cell viability; viability change, negative = cytotoxic: at 92.2 µM (top of the series); note: nearly all actives have a fitted effect of over 55% in size
Method in brief: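 Quantitative HTS in SH-SY5Y neuroblastoma cells, 40 hr treatment at 37 °C, ATP content by luciferase luminescence; AC50 from Hill fits.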

[11] = Cell Viability - Renal Proximal Tubule (AID 545); conditions: renal proximal tubule cells viability, primary cells of rat origin; activity change, negative = cytotoxicity: at 91.7 µM (top of the series); note: nearly all actives have a fitted effect of over 40% in size
Method in brief: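 Luminescent ATP signal (CellTiter-Glo) served as the viability read-out after 40 hr compound exposure of freshly isolated rat proximal tubule cells at 37 °C. Concentration-dependent ATP loss was fitted with the Hill equation to give AC50.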

[12] = Cell Viability - Mesenchymal (AID 546); conditions: mesenchymal cells viability, qHTS; activity change, negative = cytotoxicity: at 91.7 µM (top of the series);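 note: cells exposed to compound for 40 hours before reading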
Method in brief: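 CellTiter-Glo luminescence (intracellular ATP, 20 min room temperature) after 40 hr compound exposure at 37 °C of 1000 glomerulus-derived human kidney mesenchymal cells/well; AC50 values obtained by fitting qHTS concentration-response data to the Hill equation.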

[13] = Cellular Toxicity (caspase-3) HepG2 (AID 654); conditions: HepG2 caspase-3 activation, luminescence; series mostly up to 92.2 µM;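 note: cells exposed to compound for 16 hours before reading; 0% = DMSO alone and 100% = caspase signal from 100 µM tamoxifen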
Method in brief: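 Concentration-response AC50 values reflect caspase-3/7 induction in HepG2 cells after 16 hours of compound exposure, quantified by luminescence from liberated aminoluciferin and referenced to 100 uM tamoxifen as full stimulation.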

[14] = Cellular Toxicity (caspase-3) Jurkat (AID 655); conditions: Jurkat caspase-3 activation, luminescence; caspase-3 activation: at 92.2 µM (top of the series), DMSO = 0%, tamoxifen = 100%;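 note: cells exposed to compound for 16 h at 37 °C before reading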
Method in brief: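 5000 Jurkat cells/well; compound 16 hr, 37 °C; Caspase-Glo 3/7 added, 20 min RT; luminescence read. Norm: DMSO = 0%, tamoxifen 100 uM = 100%. AC50, Hill model.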

[15] = Cellular Toxicity (caspase-3) HUV-EC-C (AID 656); conditions: HUV-EC-C cells, caspase-3 activation (apoptosis); series mostly up to 92.2 µM
Method in brief: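 qHTS; HUV-EC-C, 1000 cells/well; 5 hr settle, 16 hr cmpd, 37°C; Caspase-Glo 3/7, 20 min RT; luminescence. Norm: DMSO = 0%, tamoxifen 100 uM = 100%. Hill-fit AC50.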

[16] = Cellular Toxicity (caspase-3) SHSY5Y (AID 657); conditions: SH-SY5Y caspase-3 activation; series mostly up to 91.7 µM
Method in brief: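 qHTS, SH-SY5Y, 1500 cells/well, 5 h pre-incubation 37 °C; compound 16 h 37 °C; Caspase-Glo 3/7 1 h RT; luminescence. Norm.: DMSO = 0, 10 uM staurosporine = 100%. Hill fit → AC50.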

[17] = Cellular Toxicity (caspase-3) BJ (AID 658); conditions: BJ fibroblasts, luminescence; Potency: caspase-3 activation; series mostly up to 91.7 µM
Method in brief: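 Caspase-Glo 3/7 luminescence, read 1 hr after reagent at room temperature, in normal BJ fibroblasts exposed 16 hours at 37 °C. AC50 values from Hill-equation concentration-response, scaled between DMSO basal and 10 uM staurosporine as 100%.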

[18] = Cellular Toxicity (caspase-3) MRC-5 (AID 659); conditions: MRC-5 cells, luminescence, normalized: DMSO 0%, 10 µM staurosporine 100%; series mostly up to 91.7 µM
Method in brief: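 Luminescent Caspase-Glo 3/7 read-out (1 h, room temperature) after a 16 h, 37 °C compound exposure of MRC-5 lung fibroblasts at 1500 cells/well. Concentration-response AC50 from Hill equation; 0% DMSO, 100% 10 uM staurosporine.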

[19] = Cellular Toxicity (caspase-3) Mesangial (AID 660); conditions: mesangial cells, normalized: DMSO 0%, 100 µM tamoxifen 100%; series mostly up to 91.7 µM;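 note: combined caspase 3 and 7 activity read by Caspase-Glo luminescence; cells exposed to compound for 16 h before the caspase read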
Method in brief: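 AC50 values come from Hill-equation fits of caspase 3/7 activation, measured as Caspase-Glo luminescence in human glomerular mesangial cells exposed to compound for 16 h at 37 °C; 100% set by 100 uM tamoxifen.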

[20] = Cellular Toxicity (caspase-3) SK-N-SH (AID 661); conditions: SK-N-SH caspase-3 activation, qHTS, DMSO as zero, staurosporine as full; series mostly up to 91.7 µM
Method in brief: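 Apoptosis readout in SK-N-SH neuroblastoma: Caspase-Glo 3/7 luminescence following 16 hr treatment in complete culture medium. Normalization used DMSO and 10 uM staurosporine controls.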

[21] = Cellular Toxicity (caspase-3) H-4-II-E (AID 663); conditions: H-4-II-E rat hepatoma; Potency: caspase-3 activation; series mostly up to 92.2 µM;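 note: cells exposed to compound for 16 hr before readout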
Method in brief: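 Caspase 3/7 activation measured by luminescent aminoluciferin substrate cleavage after 16 hr compound treatment of H-4-II-E cells in complete medium. Increase normalized between DMSO (basal) and 100 uM tamoxifen (100%); Hill-equation AC50 from concentration-response.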

CCc1ccc(C(c2ccc(CC)cc2)C(Cl)Cl)cc1
inactive: Potency [1] > 92 µM | Potency [2] > 92 µM | Potency [3] > 92 µM | Potency [4] > 92 µM | Potency [5] > 92 µM | Potency [6] > 92 µM | activity change, negative = cytotoxicity [7] -11.4% | Potency [8] | Potency [9] | Potency [10] | Potency [11] | Potency [12] | Potency [13] | Potency [14] | Potency [15] | Potency [16] | Potency [17] | outcome [18] | outcome [19] | outcome [20] | Potency [21]
